Data as given in paper PMC5540273 (PLoS ONE, 2017).

Tests used:
Settings in all cases: concentration: 1 μM, replicates: in singlicate; n = 1
TIE2 = tested on: T1, TIE2
T1 construct: gene TEK

TLK1 = tested on: TLK1
TLK2 = tested on: TLK2
TNIK = tested on: TNIK
TNK1 = tested on: TNK1
TNK2 = tested on: TNK2
TNNI3K = tested on: TNNI3K
TRKA = tested on: T2, TRKA
T2 construct: gene NTRK1

TRKB = tested on: TRKB
TRKC = tested on: T3, TRKC
T3 construct: gene NTRK3

TRPM6 = tested on: TRPM6
TSSK1B = tested on: TSSK1B
TSSK3 = tested on: TSSK3
TTK = tested on: TTK
TXK = tested on: TXK
[1] = tested on: TYK2(JH1domain-catalytic)
[2] = tested on: TYK2(JH2domain-pseudokinase)
TYRO3 = tested on: TYRO3
ULK1 = tested on: ULK1
ULK2 = tested on: ULK2
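Note: KINOMEscan kinase panel screen.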

Structure (SMILES)	%Inh (TIE2) [%]	%Inh (TLK1) [%]	%Inh (TLK2) [%]	%Inh (TNIK) [%]	%Inh (TNK1) [%]	%Inh (TNK2) [%]	%Inh (TNNI3K) [%]	%Inh (TRKA) [%]	%Inh (TRKB) [%]	%Inh (TRKC) [%]	%Inh (TRPM6) [%]	%Inh (TSSK1B) [%]	%Inh (TSSK3) [%]	%Inh (TTK) [%]	%Inh (TXK) [%]	%Inh [1] [%]	%Inh [2] [%]	%Inh (TYRO3) [%]	%Inh (ULK1) [%]	%Inh (ULK2) [%]
CCS(=O)c1ccc(-c2coc3ccc(-c4nnc(C)o4)cc23)cc1 (centres unmarked)	10	17	0	12	0	3	0	28	5	5	0	0	0	14	0	21	11	0	0	4
CN1C(=O)C(Nc2cc(Cl)c(O)c(Cl)c2)=C(c2ccc(Cl)cc2)C1=O [SB-404321]	0	0	0	0	22	0	0	52	36	10	0	0	22	0	0	0	13	0	0	0
Nc1nc(-c2ccccc2F)c(-c2ccnc3ccccc23)s1 [GW560459]	3	0	0	65	0	3	94.1	0	26	31	32	14	10	20	0	7	32	0	0	0
CCS(=O)(=O)c1ccc(OC)c(Nc2ncc(-c3ccc(F)cc3)o2)c1.Cl [GW591947]	0	0	0	0	0	12	8	15	0	0	4	10	13	0	0	1	0	4	0	0
COc1cc2ncn(-c3cc(OCc4ccncc4)c(C(N)=O)s3)c2cc1OC [GSK336313]	7	0	0	13	0	5	0	0	0	0	24	0	11	0	6	3	13	0	16	0
COc1ccc(-n2cnc3c(N)ncnc32)cc1 [SKF-97236]	18	0	0	18	0	0	18	61	9	0	66	11	0	28	12	11	24	0	21	10
COc1ccc(Nc2nccc(N3CCC(NS(=O)(=O)c4ccc(NC(C)=O)cc4)C3)n2)cc1 (centres unmarked) [GSK1379729]	8	0	0	0	18	12	100	65	0	19	0	0	21	7	35	93.8	0	23	26	0
COc1cc2ncn(-c3cc(OCc4ccncc4Br)c(C(N)=O)s3)c2cc1OC [GW854278]	6	18	0	39	33	0	18	0	0	7	0	0	0	0	21	0	5	11	2	0
Nc1n[nH]c2nnc(-c3ccccc3)c(-c3ccccc3)c12 [GW554060]	0	0	0	0	0	19	0	0	14	24	0	13	20	0	12	34	55	10	27	8
Cc1ccc(-c2ccc3c(ccc4sc5c(c43)NC[C@@H](C)N=C5N(C)C)n2)cn1	0	0	0	2	34	0	0	0	0	0	0	0	0	0	0	0	0	0	0	0
